In PubChem BioAssay (NCATS):
Records with an inconclusive call do not appear. Values without a mark were called inactive. Active and inactive are the calls of the source. Calls follow the shape of the dose curve; as a rule, active = well fitted cell-killing curve with a large enough effect; inconclusive = small, poorly fitted or top-dose-only effect; inactive = flat fitted curve, though single readings scatter.

Assay: Cell Viability - N2a (AID 540); also: nearly all actives have a fitted effect of over 45% in size;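 as to activity change, negative = cytotoxicity: plate controls were DMSO alone for no effect and tamoxifen control for full effect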
Details: N2a mouse neuroblastoma cell viability; activity change, negative = cytotoxicity: at 92.2 µM (top of the series)
Description: NIH Chemical Genomics Center [NCGC]
NIH Molecular Libraries Screening Centers Network [MLSCN]
National Institutes of Environmental Health Sciences [NIEHS]
National Toxicology Program [NTP]
We have developed a 1536-well cell-based assay for quantitative high throughput screening (qHTS) against a number of cell lines to determine in vitro cytotoxicity of small molecules. This particular assay uses the N2a cell line which is derived from mouse neuroblastoma.
NCGC Assay Protocol Summary:
The CellTiter-Glo luminescent cell viability assay (Promega) is a homogeneous method to measure the number of viable cells in culture. The end point readout of this assay is based on quantitation of intracellular ATP, an indicator of metabolic activity, using the luciferase reaction. Luciferase catalyzes the oxidation of beetle Luciferin to oxyluciferin and light in the presence of ATP. The luminescent signal is proportional to amount of ATP present.
Using the CellTiter-Glo luminescent cell viability assay, the amount of cellular ATP was measured in the N2a cell line with complete culture medium following compound treatment for 40 hours. The assay was performed in opaque white Kalypsys 1536-well plates. In the screen, tamoxifen and doxorubicin were used as positive controls. Library compounds were measured for their ability to cause acute toxicity in the cell line, as reflected by a decrease in intracellular ATP levels, in a concentration-dependent manner. […] AC50 values were determined from concentration-response data modeled with the standard Hill equation.
qHTS protocol for CellTiter Glo N2a cellular assay
[Step] [Parameter] [Value] [Description]
1. Reagent; 5 uL; 1500 N2a cells/well
2. Time; 5 hr; 37 °C incubation
4. Controls; 23 nL; Tamoxifen 0.34 uM to 100 uM & Doxorubicin 0.02 nM to 100 uM
5. Time; 40 hr; 37 °C incubation
6. Reagent; 5 uL; CellTiter Glo reagent
7. Time; 20 min; Room Temperature
8. Detection; Luminescence; Viewlux plate reader
Keywords: cell viability, cytotoxicity, N2a cell line, luminescence, NTPHTS, NTPHTS_NCGC, NIEHS, EPA, DSSTox, MLSMR, MLSCN, NIH Roadmap, qHTS, NCGC
Potency is read from the fitted curve at half-maximal effect.

Compound | activity change, negative = cytotoxicity | Potency
O=C(OCc1ccccc1)c1ccccc1O | -11.2% | –
O=C1c2ccccc2C(=O)C1(O)O | -94.6% (active) | –
CN(C)c1ccc(C(=N)c2ccc(N(C)C)cc2)cc1 | – | 31.6 µM (active)
C=C1CC[C@H](O)C/C1=C/C=C1\CCC[C@]2(C)[C@@H]([C@H](C)CCCC(C)C)CC[C@@H]12 | – | 31.6 µM (active)
COc1ccc(C)cc1N | -14.1% | –
C=CC1CO1 (stereo not given) | 2.77% | –
O=C=Nc1ccc(Cl)c(Cl)c1 | – | 31.6 µM (active)
CC(=O)OCc1ccc2c(c1)OCO2 | -15.3% | –
O=C(O)c1cc(N=Nc2ccc([N+](=O)[O-])cc2)ccc1O | -5.65% | –
Cc1ccccc1OCC1CO1 (stereo not given) | -6.29% | –
CC(=O)c1ccc(Cl)c(Cl)c1Cl | -12.1% | –
CCCCCCc1ccc(-c2ccc(C#N)cc2)cc1 | -10.7% | –
S=C(NC1CCCCC1)NC1CCCCC1 | – | 31.6 µM (active)
Nc1ccc(N)c(Cl)c1 | 3.89% | –
CC(C)S | -5.34% | –
C=CC(=O)OCCCCCCOC(=O)C=C | -110% (active) | –
Cc1ccc(S(N)(=O)=O)cc1 | -12.6% | –
COc1ccc(C(=O)Nc2ccccc2)cc1[N+](=O)[O-] | -4% | –
CCCCOC(=O)COc1ccc(Cl)cc1Cl | 7.15% | –
CC(CCC(=O)O)(c1ccc(O)cc1)c1ccc(O)cc1 | 8.91% | –

Compound | activity change, negative = cytotoxicity | Potency
CCCCCCN | -7.51% | –
O=[N+]([O-])c1cc(Cl)c(Cl)c(Cl)c1Cl | -28% | –
CCCCC(CC)COC(=O)COc1ccc(Cl)cc1Cl (stereo not given) | 1.51% | –
OCC(CO)(CBr)CBr | -2.21% | –
Nc1ccc(-c2ccc(N)c(O)c2)cc1O | -122% (active) | –
c1cc2c3c(c1)ccc1cccc(c13)C2 | 0.332% | –
C=CC(C)(O)CCCC(C)CCCC(C)CCCC(C)C (stereo not given) | -17.1% | –
C1CCCNCC1 | -7.29% | –
C[C@@H]1CC2(OC(O)[C@]3(C)O[C@H]23)O[C@H]2C[C@@]3(C)[C@@H]4CC[C@H]5C(C)(C)C(O[C@@H]6OC[C@@H](O)[C@H](O)[C@H]6O)CC[C@@]56C[C@@]46CC[C@]3(C)[C@@H]12 (stereo not given in full) | -12.9% | –
C=CC(=O)CC | 4.36% | –
Nc1ccc2c(c1)C(=O)c1ccccc1C2=O | -27.2% | –
CCN(CC)c1ccc2c(C)cc(=O)oc2c1 | -15.7% | –
CC(C)OCC1CO1 (stereo not given) | -7.39% | –
O=C(Cl)c1ccc([N+](=O)[O-])cc1 | 7.26% | –
CC(/C=C/C=C(C)/C=C/C(=O)O)=C\C=C\C=C(C)\C=C\C=C(C)\C=C\C(=O)O | -5.79% | –
c1ccc(SCCSc2ccccc2)cc1 | 8.64% | –
O=C1OC(=O)c2ccccc21 | -28.6% | –
O=c1[nH]ncc2ccccc12 | -2.98% | –
CCOC(=O)C1OC1c1ccccc1 (stereo not given) | 0.144% | –
c1ccc2c(c1)ccc1ccccc12 | -13.8% | –
